Screening data from PubChem.
TDP1 cell CPT = growth inhibition of DT40 Tdp1-/-;hTDP1 cells with camptothecin (screen for TDP1 inhibitors). chicken DT40 Tdp1-/-;hTDP1 cells + 20 nM CPT, ATP luminescence, 48 h. Potency, µM (series often up to 46.2 µM), for the others: top-dose activity change, negative = growth inhibition, actives largely listed as inhibitors. 12% of 420,000 active. AID 686979; further: potency means the concentration at half of the fitted maximal effect; nearly all actives have a fitted effect of over 55% in size
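Cell growth measured by CellTiter-Glo luminescence after a minimum 48 h, 37 C compound exposure with 20 nM CPT in Tdp1-knockout DT40 cells stably expressing hTDP1, seeded 400/well; qHTS titration format.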
TDP1 cell noCPT = qHTS for Inhibitors of human tyrosyl-DNA phosphodiesterase 1 (TDP1): qHTS in cells in absence of CPT | DT40 Tdp1-/- hTDP1 cells, no CPT, ATP luminescence, 48 h | Potency, µM (doses to about 46.2 µM), without a hit: at the highest dose activity change, negative = growth inhibition, hits mostly inhibitors | 15% of 420,000 active | AID 686978, 2013; further: potency means the concentration at half of the fitted maximal effect; nearly all actives have a fitted effect of over 55% in size
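Seeded 400 DT40-hTDP1 cells/well (vehicle DMSO, no 20 nM CPT); pinned compounds; ≥48 hr at 37 °C; CellTiter-Glo luminescence as viability measure.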
HT1080NT lethal = kills 2HG-producing HT-1080-NT fibrosarcoma cells; HT-1080-NT fibrosarcoma viability, CellTiter-Glo ATP luminescence, 48 h; Potency, µM (titrated, usually from 46.1 µM), without a hit: top-dose activity, negative = less viability, hits mostly cytotoxic; 1.6% of 360,000 active; AID 686970;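 further: NT is the 2HG producing partner of a matched IDH1 knockdown line; potency means the concentration at half of the fitted maximal effect; 0% = DMSO-treated cells and -100% = media-only wells without cells; nearly all actives have a fitted effect of over 55% in size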
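A 48-hour cytotoxicity screen used HT-1080-NT cells plated 2 hours before compound delivery. ATP-based CellTiter-Glo luminescence measured viability, normalized to DMSO and no-cell controls.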
HT1080 IDH1KD tx = HT-1080 IDH1 knockdown cell toxicity (counter line). 2% of 360,000 active. HT-1080 IDH1 knockdown viability, ATP luminescence, 48 h. Potency, µM (doses to about 46.1 µM), inactives show top-dose activity, negative = toxicity, usual class: cytotoxic;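 further: potency means the concentration at half of the fitted maximal effect; 0% = DMSO wells and -100% = cell-free medium wells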
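Using the IDH1-knockdown HT-1080 line run in the same batch and compound series as the NT line, viability after 48 h at 37 °C was determined by CellTiter-Glo luminescence and expressed as % activity.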
IL1B secr inh = blocks inflammasome-driven IL-1 beta release | AID 743279 | activity change, % at 57.5 µM | 4.7% of 360,000 active | THP-1 LPS/ATP IL-1B secretion, AlphaLISA, 16 h; active compounds read low; in the data active means activity change below about -50%; inconclusive means mostly about -30% to -49%
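THP-1 cells pretreated 1 hr with compounds (up to 57.5 uM final), then stimulated with LPS (250 ng/mL final) plus ATP (1.25 mM final); secreted IL-1B measured by AlphaLISA after 16 hr, decreased signal indicating inhibition.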
ALOX12 inh = ALOX12 (human) lipoxygenase inhibition | P18054 | purified 12hLO, xylenol orange hydroperoxide absorbance | Potency, µM (titrated, usually from 108 µM), without a hit: at the highest dose activity change, negative = inhibition, usual class: inhibitors | 1.1% of 580,000 active | AID 1671190; further: potency means the concentration at half of the fitted maximal effect
Target sequence (P18054 whole entry, looked up): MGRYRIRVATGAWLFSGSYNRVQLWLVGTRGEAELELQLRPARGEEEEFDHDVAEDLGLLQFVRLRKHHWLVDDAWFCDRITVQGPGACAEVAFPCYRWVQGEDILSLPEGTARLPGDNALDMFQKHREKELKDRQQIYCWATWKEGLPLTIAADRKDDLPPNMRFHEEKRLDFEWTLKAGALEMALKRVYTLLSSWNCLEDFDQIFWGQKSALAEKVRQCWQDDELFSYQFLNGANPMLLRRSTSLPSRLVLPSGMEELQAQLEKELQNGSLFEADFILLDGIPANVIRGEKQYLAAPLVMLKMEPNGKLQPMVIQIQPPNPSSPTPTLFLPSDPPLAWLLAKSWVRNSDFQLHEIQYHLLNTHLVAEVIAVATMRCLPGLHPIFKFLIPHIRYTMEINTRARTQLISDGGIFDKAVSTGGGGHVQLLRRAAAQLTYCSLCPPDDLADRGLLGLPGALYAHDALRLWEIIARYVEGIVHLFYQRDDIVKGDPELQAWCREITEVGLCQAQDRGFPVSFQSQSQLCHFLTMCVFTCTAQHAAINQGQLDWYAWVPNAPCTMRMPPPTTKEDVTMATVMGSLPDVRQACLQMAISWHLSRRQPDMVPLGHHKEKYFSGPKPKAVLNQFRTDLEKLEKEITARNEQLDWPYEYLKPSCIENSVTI
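Purified human 12hLO at 150 nM in 25 mM Hepes, 0.01% Triton X-100, pH 7.0, preincubated 15 min at room temperature with compound. Reaction started with 40 uM arachidonic acid, 30 min at room temperature. Hydroperoxide measured by Fe-xylenol orange, 573/405 nm absorbance ratio.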
An asterisk follows results filed as active. Shown is part of a subset that was picked to be rich in hits. Unless noted, the call rests on the fitted dose curve; in most records, active means well fitted curve in the direction sought with a large enough effect; inconclusive means small, poorly fitted or top-dose-only effect, or another doubt; inactive means no such curve, though single readings can be large; an effect the other way counts as inactive or inconclusive. Unless noted, on the % scale 0 is the no-effect control and ±100 the full control effect.

`NCC1Cc2ccccc2O1` (configuration not stated) gave ALOX12 inh 41%.
`Cc1cc(C)nc(/N=C(\N)Nc2ccc(C)c([N+](=O)[O-])c2)n1` gave TDP1 cell CPT 10µM*, TDP1 cell noCPT 13µM*, HT1080NT lethal -4%, HT1080 IDH1KD tx -13%, IL1B secr inh -112* and ALOX12 inh -3%.
`FC(F)(F)c1cnc(Sc2nnc3sc4ccccc4n23)c(Cl)c1` gave ALOX12 inh 23%.
Screening CC(C)(C)C(=O)Nc1cc(NC(=O)C(C)(C)C)cc(C(=O)Nc2c[nH]c(=O)[nH]c2=O)c1 returned TDP1 cell CPT 8%, TDP1 cell noCPT -10%, HT1080NT lethal 4%, HT1080 IDH1KD tx 21% and ALOX12 inh 95%.
COc1ccc(C(=O)NCC(=O)N2CCCCCNC(=O)CC2c2ccccc2)cc1F (configuration not stated) was read as ALOX12 inh 32%.
For Fc1cccc(Cc2c(-c3cccc(Br)c3)nc3c(Cl)cc(C(F)(F)F)cn23)c1 the results were TDP1 cell CPT -19%, TDP1 cell noCPT -13%, HT1080NT lethal 22%, HT1080 IDH1KD tx 16%, IL1B secr inh 0 and ALOX12 inh inconclusive.
For CCOc1ccccc1NC(=O)CN1C(=O)C(=O)c2ccccc21 the results were TDP1 cell CPT 5.8µM*, TDP1 cell noCPT 4.1µM* and ALOX12 inh 6%.
Screening Cc1ccc(S(=O)(=O)N/N=C/c2c(F)cccc2Cl)cc1 returned TDP1 cell CPT 16µM*, TDP1 cell noCPT inconclusive, HT1080NT lethal 7%, HT1080 IDH1KD tx 9%, IL1B secr inh 16 and ALOX12 inh -20%.
Screening CCOC(=O)c1sc(Nc2ccc(F)cc2)nc1C returned TDP1 cell CPT inconclusive, TDP1 cell noCPT inconclusive, HT1080NT lethal -13%, HT1080 IDH1KD tx -2%, IL1B secr inh -21 and ALOX12 inh 0%.
For COc1ccc(-n2c(-c3cccc(F)c3)nc3c(cnn3-c3ccc(C)cc3)c2=O)cc1 the results were TDP1 cell CPT 18µM*, TDP1 cell noCPT 26µM* and ALOX12 inh -12%.
For CS(=O)(=O)N1CCc2cc(-c3csc(NC(=O)Cc4ccccc4)n3)ccc21 the results were TDP1 cell CPT inconclusive, TDP1 cell noCPT inconclusive, HT1080NT lethal inconclusive, HT1080 IDH1KD tx inconclusive, IL1B secr inh inconclusive and ALOX12 inh -29%.
Screening CCN1/C(=C2/SC(=S)N(C)C2=O)C=Cc2cc(C)ccc21 returned TDP1 cell CPT -8%, TDP1 cell noCPT 0%, HT1080NT lethal 24%, HT1080 IDH1KD tx 23%, IL1B secr inh -9 and ALOX12 inh inconclusive.
`CC(C)(C)Sc1ccc2nn(CC(=O)NCc3ccc(F)cc3)c(=O)n2n1` gave ALOX12 inh -23%.
`CCCCn1c(NC(=O)c2ccccc2Cl)c(C#N)c2nc3ccccc3nc21` gave TDP1 cell CPT 23µM*, TDP1 cell noCPT 26µM*, HT1080NT lethal 5.8µM*, HT1080 IDH1KD tx 9.2µM*, IL1B secr inh -98* and ALOX12 inh 0%.
CCOC(=O)c1cc(N2CCCCC2)nc2ccccc12 was read as TDP1 cell CPT 23µM*, TDP1 cell noCPT inconclusive, HT1080NT lethal 9%, HT1080 IDH1KD tx 4%, IL1B secr inh 5 and ALOX12 inh -17%.
